From PubChem BioAssay AID602313 (National Center for Advancing Translational Sciences (NCATS), 2012)
Out of some 390,000 compounds screened, about 760 (0.19%) were called active. About 3% were inconclusive and are not listed. The sample as a whole holds a higher share of actives than the screen did. Unmarked numbers belong to inactive results. Calls follow the shape of the dose curve; as a rule, active = well fitted inhibition curve with a large enough effect; inconclusive = small, poorly fitted or top-dose-only effect; inactive = flat fitted curve, though single readings scatter.

Experiment: qHTS for Inhibitors of Vif-A3F Interactions: qHTS; also: nearly all actives have a fitted effect of over 65% in size; as to activity, negative = active: % of control where 0% means no effect
Settings: HeLa A3F-eYFP + Vif (tagged APOBEC3F with the HIV-1 protein that degrades it), YFP fluorescence increase; series mostly up to 46.1 µM; activity, negative = active: at the top concentration
Description: The recent discovery and characterization of host restriction factors, which provide a potent defense to invading retroviruses, has provided new targets for antiviral drug development. APOBEC3G (A3G) and APOBEC3F (A3F) are potent cytidine deaminases that block HIV-1 replication; HIV-1 expresses the Vif protein, which counteracts A3G and A3F by binding to them and inducing their proteasomal degradation. The Vif-A3G and Vif-A3F interactions provide two potential targets for development of small molecules which can interfere with the ability of Vif to degrade A3G or A3F. […] To identify inhibitors that can interfere with Vif mediated degradation of A3G and A3F, we have developed Hela cell lines that stably express A3G or A3F tagged with eYFP at the C-terminal end (A3G-eYFP or A3F-eYFP, respectively) and Vif. In the absence of an inhibitor, Vif induces degradation of A3G-eYFP and A3F-eYFP, and the cells are not fluorescent. In the presence of an inhibitor, it is expected that Vif will be unable to degrade A3G-eYFP and/or A3F-eYFP, resulting in an increase in yellow fluorescence. In this assays Vif A3F was screened against the Molecular Library Small Molecule Repository (MLSMR). NIH Chemical Genomics Center [NCGC] NIH Molecular Libraries Probe Centers Network [MLPCN] MLPCN Grant: MH093245 Assay Submitter (PI): Vinay Pathak, National Cancer Institute
5 uL of 700 cells/well of A3F-YFP cells are dispensed into black, clear bottom plates. The plates are incubated overnight at 37 deg C. 23 nL of compounds are added by pintool. The plates are incubated overnight at 37 deg C and then read on the TTP Acumen (Ex 488/ Em 500-530).
Potency is read from the fitted curve at half-maximal effect.

| Compound | activity, negative = active [%] | Potency |
| --- | --- | --- |
| COc1ccc(-c2nc3cnccn3c2NC(C)(C)CC(C)(C)C)cc1O | 5.18 |  |
| COc1cccc(CNC(=O)C2CCC(CNS(=O)(=O)c3cccs3)CC2)c1 (stereo unspecified) | 3.35 |  |
| CCOc1ccc(N(Cc2ccccc2)C(=O)c2nc(S(C)(=O)=O)ncc2Cl)cc1 | 5.15 |  |
| CCc1ccc(N2C(=O)CN(S(=O)(=O)CC)CC2(C)C(=O)NC2CCCCC2)cc1 (stereo unspecified) | 2.79 |  |
| O=C(NCC(c1ccc2c(c1)OCO2)N1CCN(c2ccccc2)CC1)C(=O)Nc1ccccc1F (stereo unspecified) | 2.29 |  |
| Fc1ccc(CNc2nc3ccccc3n3nnnc23)cc1 |  | 7.94 µM (active) |
| Cc1cn(C)c(CC(=O)NCc2ccc(Cl)cc2)c1C(=O)O | 2.04 |  |
| COC(=O)c1ccccc1NC(=O)Cn1c(=O)cc(C)c2c(C)nn(-c3cccc(Cl)c3C)c21 | -10.3 |  |
| NNC(=O)c1oc2nc(-c3ccccc3)cc(-c3ccco3)c2c1N |  | 11.2 µM (active) |
| Cc1ccc(Cn2c(CCCNC(=O)C3CCCCC3)nc3ccccc32)cc1 | 0.0414 |  |
| Cn1ccc2cc(S(=O)(=O)N3CCCC(C(=O)NCc4ccccc4F)C3)ccc21 (stereo unspecified) | 4.17 |  |
| Cc1ccc(Cc2nc3ccccc3nc2SCC(=O)Nc2cccc(C(F)(F)F)c2)cc1 | -7.16 |  |
| CC1CCC(N2CC(=O)N(CCC3=CCCCC3)C(c3ccc(F)cc3)C2=O)CC1 (stereo unspecified) | 9.13 |  |
| CCOc1ccc2nc(N3CCC(C(=O)Nc4cc(C)ccc4C)CC3)sc2c1 | -11.1 |  |
| COc1ccccc1NC(=O)CSc1oc(-c2ccco2)nc1S(=O)(=O)c1ccc(Br)cc1 | 2.73 |  |
| COc1cc(NC(=O)c2cc3ccc4cccnc4c3[nH]2)cc(OC)c1OC | -2.39 |  |
| CNC(=S)N/N=C/c1ccc(N2CCOCC2)s1 |  | 1.12 µM (active) |
| COc1ccc(CNC(=O)c2cc3cccc(OC)c3oc2=O)cc1 | 0.834 |  |
| CCOCCCNC(=O)c1ccc2nc(CCc3ccccc3)oc2c1 | 1.04 |  |
| COc1ccccc1Nc1nc(N)nc(N)c1S(=O)(=O)c1ccccc1 | 6.16 |  |
| Cc1cc(=O)n(CC(=O)Nc2cccc([N+](=O)[O-])c2)c(-n2nc(C)cc2C)n1 | 3.02 |  |

| Compound | activity, negative = active [%] | Potency |
| --- | --- | --- |
| CCOc1ccc(NC(=O)c2c(NC(=O)Cc3ccccc3)sc3c2CCCCC3)cc1 | -13.9 |  |
| CCCCOC(=O)/C(C#N)=C/c1ccc(-c2cccc(C(F)(F)F)c2)o1 | 0.984 |  |
| O=C(/C=C/c1ccccc1)Nc1cc(-c2nc3cc(Cl)ccc3o2)ccc1Cl | -2.35 |  |
| COc1ccc(Cl)cc1NC(=O)c1sc2nc3c(cc2c1N)CN(C)CC3 | -23.7 |  |
| CCOC(=O)c1cc(-c2ccccc2)n(-c2cccc(C(=O)Nc3cc(OC)cc(OC)c3)c2)c1C | -2.09 |  |
| COc1ccc(-c2nn3c(-c4ccc(OC)cc4)nnc3c3ccccc23)cc1 | 3.72 |  |
| CCOC(=O)c1c(C)oc2nc(C)nc(N3CCN(c4ccc(OC)cc4)CC3)c12 | 0.623 |  |
| O=C(CC1NCCc2ccccc21)Nc1cccc(Cl)c1 (stereo unspecified) | -28.8 |  |
| Cc1cccc(-c2nnc(SCC(=O)N3CCCc4ccccc43)o2)c1 | 4.4 |  |
| COc1ccc2c(c1)c(=O)c(S(=O)(=O)c1ccc(F)cc1)cn2CC(=O)Nc1ccc(C)cc1C | -6.93 |  |
| N#CCSc1ccccc1NC(=O)CN1C(=O)NC(CCc2ccccc2)C1=O (stereo unspecified) |  | 25.1 µM (active) |
| CC(C)c1ccc(NC(=O)Cn2nnc(C(=O)NCCc3ccccc3)c2N)cc1 | -1.66 |  |
| CCOC(=O)c1c(S(=O)(=O)N2CCC(C(=O)NCc3ccccc3OC)CC2)c(C)n(C)c1C | 0.785 |  |
| O=C(NCCc1csc(-c2ccc(C(F)(F)F)cc2)n1)C(=O)Nc1ccc(F)c(Cl)c1 | 0.643 |  |
| CC(C)c1ccc(C2CC(=O)N3CN(C4CCCCC4)CSC3=C2C#N)cc1 (stereo unspecified) | 1.95 |  |
| Cc1ccc2sc(N(Cc3cccnc3)C(=O)C3COc4ccccc4O3)nc2c1C (stereo unspecified) | -6.9 |  |
| CCOc1ccc(N2CC(c3nc4ccccc4n3CCOc3ccc(OC)cc3)CC2=O)cc1 (stereo unspecified) | 2.96 |  |
| COc1ccccc1NC(=O)c1oc2ccccc2c1NC(=O)C(C)C | -14.6 |  |
| Fc1ccc(-n2ncc3c(Nc4ccc(Oc5ccccc5)cc4)ncnc32)cc1 | -29 |  |
| O=c1cc(COc2cccc(C(F)(F)F)c2)nc2sc3c(n12)CCCC3 | -7.96 |  |
| O=C(NC1CC(=O)N(c2ccccc2)C1)c1ccco1 (stereo unspecified) | 0.19 |  |

| Compound | activity, negative = active [%] | Potency |
| --- | --- | --- |
| CCCCN(CC)C(=O)c1c[nH]c2ccc(S(=O)(=O)Nc3cccc(OC)c3)cc2c1=O | -7.41 |  |
| COc1ccc(C2c3c(oc4ccccc4c3=O)C(=O)N2Cc2ccc3c(c2)OCO3)cc1 (stereo unspecified) | -2.63 |  |
| CCCCn1c(=O)c2oc3ccccc3c2n(CC(=O)Nc2ccccc2OC)c1=O | -15.2 |  |
| CCCn1c(=N)c(C(=O)NCc2ccccc2)cc2c(=O)n3cccc(C)c3nc21 | -5.4 |  |
| O=C(COc1ccc(Cl)cc1)Nc1ccccc1OCc1cc(=O)n2ccccc2n1 | 0.587 |  |
| Cc1ccc(NC(=O)c2oc3ccc(S(=O)(=O)N4CCCCC4)cc3c2C)cc1Cl | 0.769 |  |
| CCCS(=O)(=O)c1ncc(Cl)c(C(=O)Nc2scc(-c3ccccc3)c2C(=O)OCC)n1 | 1.36 |  |
| Cn1c(=O)c2c(SCC(=O)NCC3CCCO3)nc(-c3ccccc3F)nc2n(C)c1=O (stereo unspecified) | -5.96 |  |
| Cc1ccccc1NC(=O)COc1cccc2c1CCNC2=O | -9.72 |  |
| COc1ccc(-c2cn3c(n2)sc2cc(C(=O)Nc4ccc(F)cc4)ccc23)cc1 | 0.115 |  |
| CCOC(=O)c1cccc(NC(=O)c2cc(CN3CCCC3)on2)c1 | 1.99 |  |
| Cc1ccc(CNC(=O)c2ccccc2CCc2ccccc2)cc1 | -11 |  |
| CCOc1ccc(S(=O)(=O)Nc2ccc3oc4c(c3c2)CC(C)CC4)cc1 (stereo unspecified) | -1.64 |  |
| O=C(Cc1ccc(Cl)cc1)Nc1ccc2nn(-c3ccc(Cl)cc3)nc2c1 | 2.37 |  |
| CCOc1ccc2oc(=O)cc(CN3CCN(C(=O)c4ccc(F)cc4)CC3)c2c1 | 8.67 |  |
| Cc1cc(C(=O)Nc2cccc(C(F)(F)F)c2)c2c(C)nn(-c3cccc(F)c3)c2n1 | -9.16 |  |
| Cc1cccc(NC(=O)Cn2nc(-c3ccc(Cl)cc3)c3ccccc3c2=O)c1 | -26.3 |  |
| CC(=O)c1ccc(NC(c2ccc(F)cc2)c2nnc(-c3ccccc3)o2)cc1 (stereo unspecified) | -8.82 |  |
| COc1ccc(NC(=O)Cn2cc(C(=O)c3ccncc3)c(=O)c3cc(C)ccc32)cc1Cl | 0.229 |  |
